Results as given in the supplement of paper PMC10646978.
± gives the standard deviation.

Tests used:
Settings in all cases: modulator concentration 10 µM
[1] = test system: RAW-Dual (murine macrophage reporter line); assay: NF-kB reporter (SEAP) activity fold change vs agonist alone; higher = enhanced NF-kB activity
Method in brief: (§1)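 Compound reached 10 μM final in each well by pin transfer, onto RAW-Dual murine macrophage reporter cells seeded at 50 000 per well in 384-well plates. After 1 hour at 37 °C, the cells were stimulated overnight with a PRR agonist. SEAP in the supernatant was read with QUANTI-Blue at 620 nm absorbance for NF-κB, and Lucia luciferase was read with QUANTI-Luc luminescence for IRF. Each signal was turned into fold change against the mean agonist-only control on the same plate, and two replicate plates were averaged with propagated errors.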

[2] = test system: RAW-Dual (murine macrophage reporter line); assay: IRF reporter (Lucia luciferase) activity fold change vs agonist alone; higher = enhanced IRF activity
Method in brief: as §1

[3] = test system: RAW-Dual (murine macrophage reporter line); assay: viability score (confluency relative to resting cells, overnight) (fraction); higher = more viable, active = viable (0.7 or more)
Method in brief: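 Two confluency masks, generated with IncuCyte software over all imaged wells, were applied to IncuCyte images of RAW-Dual macrophages. The cells, in 384-well plates, had been exposed overnight to 10 μM final compound. The viability score is confluency as a fraction of resting cells, and a compound met the cutoff only with both masks above 70% of resting cells.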

[4] = agonist: CpG ODN 1826 0.5 ug/mL

SMILES	NF-kB reporter [1, 4]	NF-kB reporter ([1]; agonist: LPS 0.1 ug/mL)	NF-kB reporter ([1]; agonist: MPLA […])	IRF reporter ([2]; agonist: 3'3'-cGAMP 10 ug/mL)	IRF reporter ([2]; agonist: LPS 0.1 ug/mL)	IRF reporter ([2]; agonist: MPLA […])	viability score [3]
COc1ccc(Br)cc1C(=O)Nc1cc(C(F)(F)F)cc(C(F)(F)F)c1	1.2 ± 0.11	0.99 ± 0.096	1.01 ± 0.044	0.982 ± 0.036	0.991 ± 0.07	1.05 ± 0.14	0.999 (active)
Cc1ccc(S(=O)(=O)Nc2c3ccccc3c(O)c3c4c(oc23)CC(C)(C)CC4=O)cc1	0.938 ± 0.075	1.04 ± 0.067	0.935 ± 0.058	0.842 ± 0.05	1.29 ± 0.14	1.02 ± 0.16	1.01 (active)
CCOC(=O)C1=C(C)NC(C)=C(C(=O)OCC)C1c1ccc(OC)cc1OC	1.01 ± 0.21	1.27 ± 0.12	1.16 ± 0.18	1.01 ± 0.033	1 ± 0.24	1.25 ± 0.24	1 (active)
CC(=O)Nc1ccc(S(=O)(=O)N2CCC(Oc3nc(C)cc(C)n3)C2)cc1 (stereo not given)	1.13 ± 0.099	1.03 ± 0.078	0.969 ± 0.033	0.988 ± 0.063	0.987 ± 0.057	0.932 ± 0.15	0.998 (active)
COc1ccc(Nc2nc(N3CCCCC3)c3cnn(C)c3n2)cc1	0.753 ± 0.043	1.23 ± 0.096	1.08 ± 0.048	0.388 ± 0.02	0.967 ± 0.097	1.23 ± 0.12	0.969 (active)
Cl.Fc1ccc(C2CCNCC2COc2ccc3c(c2)OCO3)cc1 (stereo not given)	0.829 ± 0.23	0.938 ± 0.089	0.918 ± 0.058	0.916 ± 0.041	1.05 ± 0.18	1.07 ± 0.15	0.968 (active)
CCn1c2ccccc2c2cc(CNCCc3ccccc3)ccc21	0.476 ± 0.041	0.534 ± 0.035	0.977 ± 0.068	0.438 ± 0.067	0.605 ± 0.043	2.43 ± 0.32	0.0405 (inactive)
Cc1ccc(-c2cc(-c3ccccc3)nc(N3CCOCC3)n2)cc1	0.811 ± 0.077	1.01 ± 0.075	1.1 ± 0.076	0.71 ± 0.065	1.05 ± 0.047	1.17 ± 0.082	0.998 (active)
CCCCN(Cc1ccccc1)C(=O)C1CCN(Cc2c(F)cccc2Cl)CC1	0.378 ± 0.034	1.09 ± 0.09	0.757 ± 0.056	1.01 ± 0.029	1.69 ± 0.27	1.36 ± 0.25	0.617 (inactive)
O=C(NN=Cc1c(Br)sc2ccccc12)c1cccc(Cl)c1	0.972 ± 0.082	0.88 ± 0.17	1.18 ± 0.056	0.738 ± 0.12	0.952 ± 0.045	1.49 ± 0.1	0.887 (active)
CCOC(=O)C(CCc1ccccc1)NC1CCc2ccccc2N(CC(=O)O)C1=O.Cl (stereo not given)	1.13 ± 0.28	1.04 ± 0.072	1.05 ± 0.079	0.967 ± 0.04	1.24 ± 0.15	1.33 ± 0.21	1 (active)
OCC(CO)N[C@H]1C[C@](O)(CO)[C@@H](O)[C@H](O)[C@H]1O	0.913 ± 0.054	0.924 ± 0.074	0.916 ± 0.046	0.908 ± 0.058	1.04 ± 0.065	0.884 ± 0.07	1 (active)
Cn1cc(-c2cc(CNC(=O)c3cncc(F)c3)ccn2)cn1	1.12 ± 0.074	1.09 ± 0.1	0.964 ± 0.033	0.966 ± 0.039	0.973 ± 0.046	1.04 ± 0.2	0.995 (active)
CN1CCN(c2nc(C3=C(c4c[nH]c5ccccc45)C(=O)NC3=O)c3ccccc3n2)CC1	0.748 ± 0.034	0.961 ± 0.081	1.21 ± 0.071	0.798 ± 0.041	1.14 ± 0.24	1.17 ± 0.32	0.988 (active)
CNS(=O)(=O)C[C@H]1CC[C@H](N(C)c2ncnc3[nH]ccc23)CC1.O=C(O)/C=C\C(=O)O	0.179 ± 0.044	0.0999 ± 0.005	0.414 ± 0.033	0.0771 ± 0.0033	0.269 ± 0.029	0.376 ± 0.056	0.997 (active)
CCCC(=O)Nc1ccc(N2CCOCC2)c(Cl)c1	1.09 ± 0.21	1.04 ± 0.098	0.964 ± 0.098	0.875 ± 0.026	1.28 ± 0.22	1.21 ± 0.12	1 (active)
O=C(CC1Sc2ccccc2NC1=O)Nc1ccccc1 (stereo not given)	0.945 ± 0.084	0.877 ± 0.071	1.03 ± 0.18	0.754 ± 0.11	1.32 ± 0.29	1.41 ± 0.38	1.02 (active)
COc1ccc(CNc2nc(N3CCC[C@H]3CO)ncc2C(=O)NCc2ncccn2)cc1Cl	0.245 ± 0.011	0.629 ± 0.12	0.771 ± 0.043	1.51 ± 0.23	1.39 ± 0.4	1.23 ± 0.36	1 (active)

SMILES	NF-kB reporter [1, 4]	NF-kB reporter ([1]; agonist: LPS 0.1 ug/mL)	NF-kB reporter ([1]; agonist: MPLA […])	IRF reporter ([2]; agonist: 3'3'-cGAMP 10 ug/mL)	IRF reporter ([2]; agonist: LPS 0.1 ug/mL)	IRF reporter ([2]; agonist: MPLA […])	viability score [3]
COc1ccccc1OCCOCCOc1cccc(Br)c1	0.883 ± 0.14	1.05 ± 0.12	0.945 ± 0.087	1.05 ± 0.044	1.27 ± 0.29	1.36 ± 0.24	0.802 (active)
CC(C)(C)C(=O)C(Oc1ccc(Cl)cc1)n1ccnc1 (stereo not given)	1.3 ± 0.33	0.983 ± 0.33	1.08 ± 0.13	1.07 ± 0.044	1.31 ± 0.36	1.34 ± 0.1	0.892 (active)
CC(=O)Nc1nc(C2CC2)cc(-c2ccco2)c1C#N	1.38 ± 0.23	1.09 ± 0.09	1.02 ± 0.08	0.937 ± 0.026	1.16 ± 0.12	1.17 ± 0.12	1 (active)
CCCNS(=O)(=O)Nc1ncnc(OCCOc2ncc(Br)cn2)c1-c1ccc(Br)cc1	0.775 ± 0.21	0.995 ± 0.074	1.16 ± 0.1	0.417 ± 0.047	0.383 ± 0.083	0.465 ± 0.062	0.953 (active)
COc1ccc2ncc(S(=O)(=O)c3ccccc3)c(N3CCN(c4ccccc4)CC3)c2c1	0.611 ± 0.034	0.924 ± 0.068	1.14 ± 0.13	1.05 ± 0.036	1.4 ± 0.16	1.13 ± 0.14	0.981 (active)
CC(C)(O)c1ccccc1CC[C@@H](SCC1(CC(=O)O)CC1)c1cccc(/C=C/c2ccc3ccc(Cl)cc3n2)c1 [Prestw-1189]	1.1 ± 0.084	0.765 ± 0.056	1.04 ± 0.098	1.05 ± 0.048	1.27 ± 0.16	1.41 ± 0.34	0.881 (active)
N#CC(=Cc1ccc(-c2ccc(Cl)cc2)o1)C(N)=O	0.783 ± 0.062	0.875 ± 0.14	1.13 ± 0.1	1.07 ± 0.049	1.43 ± 0.1	1.63 ± 0.18	1.02 (active)
O=C(O[C@@H]1C[C@@H]2C[C@@H]3C[C@H](C1)N2CC3=O)c1c[nH]c2ccccc12 [Prestw-1510]	0.575 ± 0.048	0.718 ± 0.056	0.697 ± 0.043	0.931 ± 0.04	0.958 ± 0.055	0.958 ± 0.18	1 (active)
O=C(CCc1ccc(O)cc1)c1c(O)cc(O)cc1O	1.06 ± 0.2	1.07 ± 0.085	1.13 ± 0.088	0.768 ± 0.038	1.03 ± 0.12	1.23 ± 0.15	0.998 (active)
Cc1cc2ncc3c(n2n1)CCN(C(=O)c1cnoc1C)C3	0.857 ± 0.037	0.964 ± 0.077	1.02 ± 0.055	0.972 ± 0.045	1.11 ± 0.25	1.21 ± 0.43	0.896 (active)
Nc1ncnc2c1ncn2C1CC(O)C(CO)O1 (stereo not given)	0.992 ± 0.08	0.875 ± 0.065	1.12 ± 0.11	1.12 ± 0.039	1.29 ± 0.18	1.35 ± 0.26	1.05 (active)
O=C(NCCN1CCN(c2ccc(Cl)cc2)CC1)c1ccno1	0.933 ± 0.071	0.992 ± 0.082	2 ± 0.72	1.01 ± 0.05	1.24 ± 0.26	1.36 ± 0.49	0.96 (active)
COc1ccc(Cn2c(SC)nc3c(c2=O)C2(CCCCC2)Cc2ccccc2-3)cc1	1.43 ± 0.45	0.856 ± 0.076	1.15 ± 0.2	0.791 ± 0.099	0.995 ± 0.076	1.33 ± 0.25	0.989 (active)
CC(C)CN(C[C@@H](O)[C@H](Cc1ccccc1)NC(=O)O[C@H]1CO[C@H]2OCC[C@H]21)S(=O)(=O)c1ccc(N)cc1.CCO	1.7 ± 0.13	1.11 ± 0.063	1.7 ± 0.042	0.998 ± 0.056	0.982 ± 0.12	1 ± 0.081	0.996 (active)
Brc1ccc(Cn2c(CN3CCCC3)nc3ccccc32)cc1	0.679 ± 0.17	1.05 ± 0.092	1.07 ± 0.08	0.775 ± 0.029	1.12 ± 0.18	1.16 ± 0.22	0.957 (active)
COc1ccc2[nH]c(S(=O)Cc3ncc(C)c(OC)c3C)nc2c1 (stereo not given)	1.22 ± 0.23	1.01 ± 0.26	0.909 ± 0.065	0.83 ± 0.028	1.11 ± 0.27	0.934 ± 0.074	0.99 (active)
COc1ccc(Nc2nc(N3CCCC(C)C3)nc3[nH]ncc23)cc1 (stereo not given)	0.608 ± 0.03	0.617 ± 0.051	0.768 ± 0.048	0.623 ± 0.045	0.905 ± 0.21	1.32 ± 0.46	0.264 (inactive)
